The list is not random: actives were taken first. Their share in the collection is about 9.6%.
HCT116 bCat-KO – beta-catenin-lacking colon tumor cell growth suppression | HCT116 beta-catenin knockout viability, CellTiter-Glo, 60 h; active compounds read low | viability, % at 10 µM | 140,000 tested, 1.5% active;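 active = viability at or under a set limit, the compound median less 4 SD, cut at about 6% in these data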;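 also: 0% = Hyamine 1622 control at 20 µM and 100% = untreated cell control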
Autophagy HCS – alters autophagy in cells; MEF GFP-LC3 puncta imaging; test concentration mostly 10 µM; 190,000 tested, 0.98% active; calls only at 10 µM (by protocol); AID 463193;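 active = percentage of spot-positive cells more than 3 SD above its plate mean, without a fluorescence outlier flag or 80% toxicity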;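 also: spot-positive cell cutoff set from DMSO-treated cells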
Ins promoter up – MIN6 insulin promoter up-regulation. AID 1625. MIN6 insulin promoter-GFP reporter, high-content imaging; active compounds read high. 190,000 tested, 0.3% active. z-score at 5 µM;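 active = z-score above 3 at 5 µM with at least 500 cells counted in the well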
PTEN del growth – growth suppressors of cells with PTEN tumor suppressor deletion. HCT116 PTEN-null viability, CellTiter-Glo, 60 h; active compounds read low. viability, % at 10 µM. 140,000 tested, 1.2% active;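 active = viability at or below a set limit, 4 SD under the median of all tested compounds, cut at about 3.7% in these data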;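 also: PTEN knockout HCT116 line with beta catenin targeted HCT116 as companion control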
Lmaj promast – inhibitors of Leishmania major promastigote growth. Leishmania major promastigotes, resazurin fluorescence viability. inhibition, % at 10 µM. 200,000 tested, 9% active; in the data active = inhibition above about 50%;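 also: promastigotes grown with compound for 44 hours at 28 °C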
Insulin prom inh – TRM-6 insulin promoter activity inhibition | TRM-6 cells (human fetal islet line), insulin promoter-eGFP reporter, imaging; reporter expression induced with tamoxifen | inhibition, % at 2 µM | AID 1273 | 130,000 tested, 0.9% active;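 active = inhibition above the mean plus 3 SD, with well images judged a real hit on visual review, cut at about 60% in these data, passing the limit was not always enough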
* marks the source's active call; other numbers are inactive results; i = inactive; / = not tested or not shown; + = active, no number.

SMILES	HCT116 bCat-KO	Autophagy HCS	Ins promoter up	PTEN del growth	Lmaj promast	Insulin prom inh
CCN(CC)S(=O)(=O)c1ccc(Cl)c(NC(=O)COc2ccccc2[N+](=O)[O-])c1	29	i	0.16	24	-4	17
Cc1cc(C(=O)CC#N)c(C)n1-c1ccc(OC(F)F)cc1	69	i	-1.2	78	-3	/
Cc1c(-c2cccc(Cl)c2)nc2ccccc2c1C(=O)OCC(=O)Nc1ccc2c(c1)OCO2	60	i	-1.1	57	58*	47
Cc1cc([N+](=O)[O-])nn1Cc1ccc(C(=O)N/N=C/c2ccc(F)cc2)cc1	/	/	-0.03	/	/	/
Cc1cc(C(=O)CN2C(=O)NC3(CCCCC3)C2=O)c(C)n1C	/	i	0.93	/	8	/
Cc1ccc(S(=O)(=O)N(CC(O)CN2CCCC2)c2ccccc2)cc1 (centres undefined)	78	i	-0.02	94	-3	/
NC(=O)CSc1nnc(-c2cccs2)n1-c1ccccc1	99	i	0.12	108	-3	3
CCOC(=O)N1CCC(NC2CCCCCCC2)CC1	99	i	/	98	94*	23
Cc1cccc(C(=O)Nc2cccc(OC(=O)c3cccc(C)c3)c2)c1	60	i	0.43	75	2	13
COCCCNc1nc2c(c(=O)[nH]c(=O)n2C)n1CC(O)COc1cccc(C)c1 (centres undefined)	97	i	0.15	92	0	/
CCCOc1ccc(S(=O)(=O)NCCN2CCOCC2)c2ccccc12	84	i	-0.64	92	66*	6
CSc1cccc(NC(=S)N(CCCN2CCCC2)Cc2cccn2Cc2ccc(Cl)cc2)c1	/	i	-1.3	/	101*	-100
CCC(C)c1ccccc1OCCCCN1CCCC1 (centres undefined)	80	i	-0.41	75	99*	-15
Cc1cc(-c2n[nH]c(=S)n2/N=C/c2cccc([N+](=O)[O-])c2)n[nH]1	90	i	-0.07	94	51*	11
COc1cc(/C=C(\C#N)C(=O)NCC2CCCO2)ccc1OC(C)C (centres undefined)	90	i	0.09	105	79*	70*
CC(C)CCOC(=O)C[N+](C)(C)CCOC1CC2CCC1(C)C2(C)C (centres undefined)	/	i	-4.7	/	91*	-12
O=C(c1ccco1)N(CCCN1CCOCC1)c1nc(-c2ccc(Cl)cc2)cs1	42	i	-1.5	44	17	/
COc1ccc(OCC(O)Cn2c(=N)n(Cc3ccccc3)c3ccccc32)cc1 (centres undefined)	0.8*	i	-3	1.4*	101*	/
CCOC(=O)C(=CNc1cc(C)nn1-c1ccc(Cl)cc1)C(=O)OCC	87	i	/	91	5	29
Clc1cccc(NCc2nnc(SCc3ccccc3Cl)o2)c1	77	i	-0.11	78	-6	38
CC(C)CNC(=S)NC1CC2CCC(C1)N2Cc1ccccc1 (centres undefined)	91	i	0.01	90	88*	17
CCCC(=O)Nc1nc(C)c(-c2csc(Nc3cc(OC)ccc3OC)n2)s1	75	i	-2.5	61	47	9
COc1ccc(NC(=S)NC2CCN(Cc3ccccc3)CC2)cc1OC	/	i	0.14	/	22	/
COc1ccc(N=Nc2nc(-c3ccccc3)c(-c3ccccc3)[nH]2)cc1	73	i	/	59	87*	-10
Cc1ccc(Nc2nc(C)c3c(n2)CC(C)CC3=O)c(C)c1 (centres undefined)	/	/	-0.59	/	/	/
SMILES	HCT116 bCat-KO	Autophagy HCS	Ins promoter up	PTEN del growth	Lmaj promast	Insulin prom inh
Cc1cc(C)c[n+](-c2nc3ccccc3nc2[N-]S(=O)(=O)c2ccc(Br)s2)c1	75	+	0.12	65	-2	-94
COc1cc(C(=O)NC(=S)NNC(=O)c2cnccn2)cc(OC)c1OC	8	i	-0.14	13	100*	-40
CCn1c(/C=C/c2ccccc2)nc2ccccc21	50	i	-0.36	55	77*	/
COc1ccccc1NC(=O)COc1cc(Br)c(CNCCCN2CCOCC2)cc1OC	/	i	1	/	55*	/
COc1ccc(OCC(=O)Nc2cccc3ncccc23)cc1	88	i	-0.01	95	3	7
COc1ccc(C2C=C(Nc3ccccc3)C(=O)N2c2ccccc2)cc1OC (centres undefined)	73	i	-0.09	65	-3	-7
O=[N+]([O-])c1ccccc1/C=N/n1c(-c2cccnc2)n[nH]c1=S	99	i	-0.03	112	8	0
CCn1c2ccccc2c2cc(NC(=O)c3ccccc3-c3ccccc3C(=O)O)ccc21	/	/	0.2	/	/	/
N/C(=N\OC(=O)Oc1ccccc1)c1cccc([N+](=O)[O-])c1	98	i	1.2	97	59*	27
CO/N=C(/C)CCS(=O)(=O)c1ccccc1	/	i	0.8	/	-6	-7
CN(c1ccc(C(=O)NCCSCc2ccc(Cl)cc2)cc1)S(=O)(=O)c1ccccc1	62	i	0.67	71	36	-16
O=C(NCCNCc1ccc(F)cc1)c1ccco1	91	i	-0.05	87	54*	-15
COc1ccc(CC(=O)Nc2nc(-c3cccc([N+](=O)[O-])c3)cs2)cc1	94	i	0.07	96	62*	11
COc1cc(C(=O)NCc2ccc(F)cc2)cc(Cl)c1OC	94	i	-0.87	92	-6	53
CCCN1CCN(C(=S)Nc2ccc(SC(F)F)cc2)CC1	/	i	0.12	/	90*	50
Cc1ccc(C(=O)NNC(=S)NC(=O)c2ccc(Cl)cc2)cc1	34	i	/	45	64*	0
CN(C)CCOC(=O)C12CC3CC(C1)CC(C(=O)OCCN(C)C)(C3)C2	/	/	0.16	/	/	/
Cc1cncn1CCc1nc2c3ccccc3nc(SCC(=O)Nc3cccc(Cl)c3)n2n1	5.3*	i	/	1.0*	100*	/
COC(=O)C1=C(O)C(C(=O)OC)C(c2ccc(C)cc2)C(C#N)(C#N)C1c1ccc(C)cc1 (centres undefined)	21	i	/	18	61*	59
O=C(OCCN1C(=O)c2cccc3c(N4CCOCC4)ccc(c23)C1=O)c1cccc(Cl)c1	22	+	1.5	20	1	/
Cn1c(CNc2nc3ccccc3n2C)nc2ccccc21	94	i	/	91	50*	-16
CCc1ccc2c(c1)C(c1ccc(N3CCOCC3)cc1)=NNC(c1ccncc1)=N2	/	i	-0.72	/	57*	/
CCOC(=O)c1c(C)oc2c1c(C=NCc1ccccn1)c(O)c1ccccc12	18	i	0.19	5	98*	/
Cc1cccc(OCC(=O)NCC(=O)N/N=C/c2cccnc2)c1	/	/	0.12	/	/	/
COc1ccc(S(=O)(=O)N2CCN(Cc3ccccc3)CC2)cc1	100	i	-0.39	97	8	/
CC1=Nc2ccccc2/C1=C/c1nc(-c2ccc(C)s2)oc1O	/	i	1.4	/	10	6
CSc1nc(NCC(C)C)nc(N2CCOCC2)n1	86	i	-0.89	98	-1	-280
O=C(Nc1cccc(NC(=O)c2cccs2)c1)c1ccco1	96	i	-0.49	89	72*	29

High-throughput results deposited in PubChem BioAssay by several laboratories.
